This passage reports outcome and AC50 results from PubChem BioAssay (EPA / NIEHS).

Records with an inconclusive call do not appear. Active and inactive are the calls of the source. Rule for the calls, unless noted: active = hit-call score of the fitted dose curve at least 0.9, where 1 is the maximum; inactive = score below 0.9.

A short description of test [1]: ATG_RORE_CIS: Attagene CIS-FACTORIAL HepG2 Assay for human RAR-related Orphan Receptor Element (RORE) (AID 2282959). The settings on record: HepG2 Attagene cis-factorial RORE reporter, mRNA; actives raise or lower the signal. Summed up: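 HepG2 cells carrying transiently transfected cis-regulated reporter units; RORE-driven reporter mRNA quantified 24 h post-dosing by RT-PCR, 6-FAM primer extension, HpaI digestion and capillary electrophoresis. Bidirectional fit versus DMSO.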

A short description of test [2]: ATG_Sox_CIS: Attagene CIS-FACTORIAL HepG2 Assay for human SRY-box transcription factor (SOX) (AID 2282960). To be noted: HepG2 Attagene cis-factorial SOX reporter, mRNA; actives raise or lower the signal. Summed up:
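HepG2 cells transiently transfected with multiple cis-regulated reporter units, then dosed for 24 h. Reporter mRNA quantified by RT-PCR, fluorescent labelling, HpaI digestion and capillary electrophoresis; bidirectional fit versus DMSO.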

The target of test [3] is Transcription factor Sp1 (Homo sapiens) (UniProt P08047). In words: ATG_Sp1_CIS: Attagene CIS-FACTORIAL HepG2 Assay for human Specificity Protein 1 (Sp1) (AID 2282961). To be noted: HepG2 Sp1 cis-reporter transcription, actives raise or lower the signal. Put shortly: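 HepG2 cells transiently transfected with multiplexed cis-regulated reporter constructs, chemical exposure 24 h. Reporter mRNA quantified by RT-PCR with capillary electrophoresis; bidirectional fit relative to DMSO.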
Sequence of Transcription factor Sp1 (Homo sapiens) (P08047 whole entry, looked up): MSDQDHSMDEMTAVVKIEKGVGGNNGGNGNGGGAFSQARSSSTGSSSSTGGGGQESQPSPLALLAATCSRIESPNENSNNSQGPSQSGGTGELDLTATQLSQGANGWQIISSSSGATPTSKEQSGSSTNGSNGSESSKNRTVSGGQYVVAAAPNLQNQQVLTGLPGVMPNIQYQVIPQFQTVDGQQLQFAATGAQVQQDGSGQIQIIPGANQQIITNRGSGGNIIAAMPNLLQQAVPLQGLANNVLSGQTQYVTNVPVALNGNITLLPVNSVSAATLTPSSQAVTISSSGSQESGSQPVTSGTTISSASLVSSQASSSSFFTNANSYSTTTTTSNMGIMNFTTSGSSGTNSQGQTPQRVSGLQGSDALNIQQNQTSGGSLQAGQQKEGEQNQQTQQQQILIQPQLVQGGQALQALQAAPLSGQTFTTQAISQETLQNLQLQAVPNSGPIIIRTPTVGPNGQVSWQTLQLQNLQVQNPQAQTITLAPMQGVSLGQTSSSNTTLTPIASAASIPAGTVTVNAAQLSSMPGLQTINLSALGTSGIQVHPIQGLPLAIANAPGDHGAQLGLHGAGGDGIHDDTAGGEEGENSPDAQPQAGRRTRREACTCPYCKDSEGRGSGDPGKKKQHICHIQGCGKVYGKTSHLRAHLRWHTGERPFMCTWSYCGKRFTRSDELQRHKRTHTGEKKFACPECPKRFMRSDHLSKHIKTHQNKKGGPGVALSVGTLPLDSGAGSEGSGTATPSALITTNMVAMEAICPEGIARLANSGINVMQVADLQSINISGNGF

Test [4] in a line: ATG_SREBP_CIS: Attagene CIS-FACTORIAL HepG2 Assay for human Sterol Regulatory Element Binding (SREBP) (AID 2282962). The settings on record: HepG2 Attagene cis-factorial SREBP reporter, mRNA; actives raise or lower the signal. Put shortly:
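HepG2 cells transiently transfected with multiplexed cis-promoter reporter units sensing endogenous transcription factors; reporter mRNA measured 24 h after dosing by RT-PCR, 6-FAM labeling, HpaI digestion and capillary electrophoresis. Bidirectional fit versus DMSO.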

Test [5] concerns the target Signal transducer and activator of transcription 3 (Homo sapiens) (UniProt P40763). In words: ATG_STAT3_CIS: Attagene CIS-FACTORIAL HepG2 Assay for human Signal Transducer and Activator of Transcription 3 (STAT3) (AID 2282963). The settings on record: HepG2, Attagene cis-factorial STAT3 reporter transcription; actives raise or lower the signal. Summed up: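 Transcript-level reporter assay. HepG2 transient MRTU transfection, 24 h exposure, fluorescence detection after RT-PCR and CE; DMSO baseline.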

Test [6] in a line: ATG_TA_CIS: Attagene CIS-FACTORIAL HepG2 Assay for human TA Basal Promoter (AID 2282964). To be noted: HepG2 Attagene CIS-factorial TA basal promoter reporter; actives raise or lower the signal. Summed up: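 Fluorescence from labelled RT-PCR reporter fragments, separated by capillary electrophoresis, gives the signal. Cells: HepG2 transiently carrying multiple reporter units, 24 h chemical dosing. Gain or loss relative to DMSO.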

Test [7] in a line: ATG_TAL_CIS: Attagene CIS-FACTORIAL HepG2 Assay for human TAL Basal Promoter (AID 2282966).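 Note: background control endpoint measuring basal TAL promoter reporter mRNA not a specific factor.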 The settings on record: HepG2 Attagene cis-factorial TAL promoter reporter; actives raise or lower the signal. Summed up:
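In this cell-based multiplex, HepG2 liver cells bearing cis-promoter reporter constructs are dosed for 24 hours. Total RNA is reverse-transcribed and amplified, labelled fragments are sized by capillary electrophoresis, and signal changes are fitted bidirectionally versus DMSO.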

Test [8] can be described thus: ATG_TGFb_CIS: Attagene CIS-FACTORIAL HepG2 Assay for human Transforming Growth Factor (TGF) (AID 2282967). The settings on record: HepG2 Attagene CIS TGFb reporter, mRNA transcription; actives raise or lower the signal. Summed up: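 Bidirectional fitting relative to DMSO gave the endpoint. Underlying data: reporter mRNA from HepG2 cells carrying transiently transfected cis-regulated reporter constructs, harvested 24 h after dosing and analyzed by RT-PCR and capillary electrophoresis.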

The target in test [9] is Estrogen receptor (Homo sapiens) (UniProt P03372). In words: ATG_ERa_TRANS: Attagene TRANS-FACTORIAL HepG2 Assay for human Estrogen Receptor alpha (ERa) (AID 2282970; active = hit-call score of the fitted dose curve at least 0.9, where 1 is the maximum). To be noted: HepG2 Attagene TRANS ERa GAL4 reporter, mRNA. Put shortly:
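After 24 h of compound treatment, RNA from HepG2 cells bearing transfected GAL4-UAS reporter constructs is converted to cDNA, amplified and fluorescently labelled. Capillary electrophoresis resolves the ERa-linked reporter; DMSO serves as negative control.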

In test [10] the target is X-box-binding protein 1 (Homo sapiens) (UniProt P17861). In words: ATG_Xbp1_CIS: Attagene CIS-FACTORIAL HepG2 Assay for human X-box Binding Protein 1 (XBP1) (AID 2282972). The settings on record: HepG2 XBP1 cis-element reporter, Attagene multiplex; actives raise or lower the signal. Put shortly: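 HepG2 cells transiently transfected with multiple cis-element reporter units report endogenous TF activity; 24 h exposure, then reporter mRNA measured by RT-PCR, 6-FAM labelling, HpaI digestion and capillary electrophoresis. Bidirectional fitting versus DMSO.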
Sequence of X-box-binding protein 1 (Homo sapiens) (P17861 whole entry, looked up): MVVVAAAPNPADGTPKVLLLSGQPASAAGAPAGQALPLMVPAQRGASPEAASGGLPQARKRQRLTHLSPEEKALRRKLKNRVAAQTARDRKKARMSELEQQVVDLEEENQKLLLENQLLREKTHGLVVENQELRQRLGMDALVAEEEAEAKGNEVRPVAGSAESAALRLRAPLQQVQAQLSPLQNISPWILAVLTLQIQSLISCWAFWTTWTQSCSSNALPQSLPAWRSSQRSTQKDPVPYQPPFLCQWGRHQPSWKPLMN

The nature of test [11]: ATG_GAL4_TRANS: Attagene TRANS-FACTORIAL HepG2 Assay for GAL4 (Internal Marker) (AID 2282976; active = hit-call score of the fitted dose curve at least 0.9, where 1 is the maximum). The settings on record: HepG2 Attagene TRANS GAL4 internal marker reporter. Summed up: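 RT-PCR/capillary electrophoresis readout of reporter mRNA. HepG2, transient MRTU transfection (GAL4-UAS reporters), 24 h compound exposure. Background-control endpoint, positive direction vs DMSO baseline.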

In test [12] the target is Glucocorticoid receptor (Homo sapiens) (UniProt P04150). As to the kind of experiment: ATG_GR_TRANS: Attagene TRANS-FACTORIAL HepG2 Assay for human Glucocorticoid Receptor (GR) (AID 2282978; active = hit-call score of the fitted dose curve at least 0.9, where 1 is the maximum;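 note: activators score as hits since higher reporter transcript over DMSO is fitted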). To be noted: HepG2 Attagene TRANS GR reporter, mRNA transcription. Summed up: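 HepG2 cells transiently transfected with GAL4-UAS reporter units and exogenous GR-Gal4 chimera, dosed 24 h. Reporter mRNA by RT-PCR, FAM labeling, HpaI digest and capillary electrophoresis; gain-of-signal fit versus DMSO.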
Sequence of Glucocorticoid receptor (Homo sapiens) (P04150 whole entry, looked up, the tested form may be a part): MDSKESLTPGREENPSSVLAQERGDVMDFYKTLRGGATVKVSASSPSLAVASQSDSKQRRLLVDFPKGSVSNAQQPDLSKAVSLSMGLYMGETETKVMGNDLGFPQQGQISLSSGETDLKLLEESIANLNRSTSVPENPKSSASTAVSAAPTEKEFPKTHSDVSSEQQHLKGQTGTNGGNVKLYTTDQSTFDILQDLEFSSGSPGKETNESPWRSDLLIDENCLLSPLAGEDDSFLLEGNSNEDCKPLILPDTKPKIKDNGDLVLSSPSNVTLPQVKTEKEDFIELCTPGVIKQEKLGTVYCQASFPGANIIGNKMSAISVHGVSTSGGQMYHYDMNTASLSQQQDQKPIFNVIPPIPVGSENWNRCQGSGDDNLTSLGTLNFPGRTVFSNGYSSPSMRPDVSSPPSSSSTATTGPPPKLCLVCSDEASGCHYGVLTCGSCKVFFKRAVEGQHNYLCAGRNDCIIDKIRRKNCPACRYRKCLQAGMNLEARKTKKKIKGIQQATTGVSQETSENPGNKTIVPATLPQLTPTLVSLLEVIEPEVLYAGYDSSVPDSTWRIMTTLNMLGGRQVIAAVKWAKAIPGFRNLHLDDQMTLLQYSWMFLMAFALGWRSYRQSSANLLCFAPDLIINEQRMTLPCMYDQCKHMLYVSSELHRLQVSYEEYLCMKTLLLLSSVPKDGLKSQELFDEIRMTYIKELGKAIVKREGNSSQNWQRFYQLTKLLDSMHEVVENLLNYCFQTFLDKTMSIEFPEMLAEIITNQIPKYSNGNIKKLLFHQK

Test [13] in a line: ATG_VDRE_CIS: Attagene CIS-FACTORIAL HepG2 Assay for human Vitamin D Receptor Element (VDRE) (AID 2282968). The settings on record: HepG2 VDRE cis-reporter transcription, actives raise or lower the signal. Put shortly:
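RT-PCR/CE readout of reporter mRNA; HepG2, transient transfection, 24 h dosing; DMSO baseline; bidirectional analysis.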

The target in test [14] is Estrogen-related receptor gamma (Homo sapiens) (UniProt P62508). As to the kind of experiment: ATG_ERRg_TRANS: Attagene TRANS-FACTORIAL HepG2 Assay for human Estrogen-Related Receptor gamma (ERRg) (AID 2282977; active = hit-call score of the fitted dose curve at least 0.9, where 1 is the maximum;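 note: hits increase reporter signal over DMSO so potencies reflect activators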). The settings on record: HepG2 Attagene TRANS reporter, ERRg transactivation. Put shortly: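 Transfect HepG2 with multiple GAL4-UAS reporter transcription units; dose chemicals 24 h; isolate RNA, reverse-transcribe with oligo(dT), PCR-amplify, label with 6-FAM, digest with HpaI; size fragments by capillary electrophoresis. DMSO serves as negative control.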
Sequence of Estrogen-related receptor gamma (Homo sapiens) (P62508 whole entry, looked up, the tested form may be a part): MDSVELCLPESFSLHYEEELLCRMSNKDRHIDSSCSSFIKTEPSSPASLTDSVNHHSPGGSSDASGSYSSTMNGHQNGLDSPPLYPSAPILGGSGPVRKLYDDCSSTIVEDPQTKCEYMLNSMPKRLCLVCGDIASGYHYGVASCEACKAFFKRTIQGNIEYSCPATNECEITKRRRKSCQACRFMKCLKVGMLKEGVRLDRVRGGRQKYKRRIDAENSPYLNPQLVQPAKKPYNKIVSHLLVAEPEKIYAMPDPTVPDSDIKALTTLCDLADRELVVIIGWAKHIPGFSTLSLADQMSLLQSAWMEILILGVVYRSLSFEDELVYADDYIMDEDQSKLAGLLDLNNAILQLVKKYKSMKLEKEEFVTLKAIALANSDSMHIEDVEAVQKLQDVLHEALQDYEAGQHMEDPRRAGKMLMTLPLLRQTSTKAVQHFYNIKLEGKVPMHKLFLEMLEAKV

In test [15] the target is Bile acid receptor (Homo sapiens) (UniProt Q96RI1). In words: ATG_FXR_TRANS: Attagene TRANS-FACTORIAL HepG2 Assay for Farnesoid X Receptor (FXR) (AID 2282979; active = hit-call score of the fitted dose curve at least 0.9, where 1 is the maximum;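 note: hits raise reporter mRNA above DMSO so AC50 marks FXR activation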). The settings on record: HepG2 Attagene TRANS FXR-GAL4 reporter transcription. Summed up:
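Read-out: fluorescent reporter transcripts quantified by capillary electrophoresis after RT-PCR of total RNA. Source cells were HepG2 transiently carrying chimeric NR-GAL4 plus GAL4-UAS reporter units, dosed 24 h. Activity fitted upward relative to DMSO baseline.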

Test [16] in a line: ATG_TCF_b_cat_CIS: Attagene CIS-FACTORIAL HepG2 Assay for human T-Cell-Factor with beta-catenin (TCF/b-cat) (AID 2282965). The settings on record: HepG2 TCF/beta-catenin cis-reporter transcription, actives raise or lower the signal. Put shortly:
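Using capillary electrophoresis as the read-out, labelled reporter cDNA fragments from transiently transfected HepG2 were sized and quantified. Exposure lasted 24 hours; activity in either direction was referenced to DMSO.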

Test [17] has as its target Nuclear receptor subfamily 1 group I member 3 (Homo sapiens) (UniProt Q14994). In words: ATG_CAR_TRANS: Attagene TRANS-FACTORIAL HepG2 Assay for human Constitutive Androstane Receptor (CAR) (AID 2282969; active = hit-call score of the fitted dose curve at least 0.9, where 1 is the maximum;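 note: activators raise reporter mRNA above DMSO so AC50 marks induction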). The settings on record: HepG2 Attagene TRANS-FACTORIAL CAR reporter. Summed up:
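HepG2 cells transiently transfected with multiplexed GAL4-UAS reporter units expressing chimeric NR-Gal4 proteins; compound exposure 24 h. Reporter mRNA measured by RT-PCR, 6-FAM labelling, HpaI digestion and capillary electrophoresis; gain-of-signal fitted against DMSO baseline.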

Broadly, the AC50 is the concentration at which the activity in the assay is half-maximal.

Sequence of Estrogen receptor (Homo sapiens) (P03372 whole entry, looked up, the tested form may be a part): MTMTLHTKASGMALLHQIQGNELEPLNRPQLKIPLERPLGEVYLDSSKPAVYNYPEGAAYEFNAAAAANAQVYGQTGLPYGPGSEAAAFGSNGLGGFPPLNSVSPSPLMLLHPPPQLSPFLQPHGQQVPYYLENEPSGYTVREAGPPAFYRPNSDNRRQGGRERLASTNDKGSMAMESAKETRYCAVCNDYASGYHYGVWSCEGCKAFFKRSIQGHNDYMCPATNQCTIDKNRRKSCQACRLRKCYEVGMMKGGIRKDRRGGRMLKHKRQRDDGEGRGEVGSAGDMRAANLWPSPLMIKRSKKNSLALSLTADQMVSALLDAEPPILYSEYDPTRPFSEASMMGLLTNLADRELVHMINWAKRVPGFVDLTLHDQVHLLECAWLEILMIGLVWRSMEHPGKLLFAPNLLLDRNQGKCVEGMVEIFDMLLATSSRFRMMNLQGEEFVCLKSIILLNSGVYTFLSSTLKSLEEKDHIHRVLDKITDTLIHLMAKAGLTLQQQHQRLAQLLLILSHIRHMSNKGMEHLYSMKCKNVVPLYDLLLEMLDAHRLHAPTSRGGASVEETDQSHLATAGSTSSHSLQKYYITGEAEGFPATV
Sequence of Nuclear receptor subfamily 1 group I member 3 (Homo sapiens) (Q14994 whole entry, looked up, the tested form may be a part): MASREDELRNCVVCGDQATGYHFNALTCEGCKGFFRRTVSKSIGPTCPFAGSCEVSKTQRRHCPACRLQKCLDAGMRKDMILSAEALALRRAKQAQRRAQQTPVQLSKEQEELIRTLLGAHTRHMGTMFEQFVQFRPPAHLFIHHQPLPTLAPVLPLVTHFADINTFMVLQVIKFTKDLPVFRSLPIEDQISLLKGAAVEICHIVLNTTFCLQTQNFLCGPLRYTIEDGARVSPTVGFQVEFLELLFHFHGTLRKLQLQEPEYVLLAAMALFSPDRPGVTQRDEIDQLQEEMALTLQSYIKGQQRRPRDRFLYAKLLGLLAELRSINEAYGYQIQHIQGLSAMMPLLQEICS
Sequence of Signal transducer and activator of transcription 3 (Homo sapiens) (P40763 whole entry, looked up): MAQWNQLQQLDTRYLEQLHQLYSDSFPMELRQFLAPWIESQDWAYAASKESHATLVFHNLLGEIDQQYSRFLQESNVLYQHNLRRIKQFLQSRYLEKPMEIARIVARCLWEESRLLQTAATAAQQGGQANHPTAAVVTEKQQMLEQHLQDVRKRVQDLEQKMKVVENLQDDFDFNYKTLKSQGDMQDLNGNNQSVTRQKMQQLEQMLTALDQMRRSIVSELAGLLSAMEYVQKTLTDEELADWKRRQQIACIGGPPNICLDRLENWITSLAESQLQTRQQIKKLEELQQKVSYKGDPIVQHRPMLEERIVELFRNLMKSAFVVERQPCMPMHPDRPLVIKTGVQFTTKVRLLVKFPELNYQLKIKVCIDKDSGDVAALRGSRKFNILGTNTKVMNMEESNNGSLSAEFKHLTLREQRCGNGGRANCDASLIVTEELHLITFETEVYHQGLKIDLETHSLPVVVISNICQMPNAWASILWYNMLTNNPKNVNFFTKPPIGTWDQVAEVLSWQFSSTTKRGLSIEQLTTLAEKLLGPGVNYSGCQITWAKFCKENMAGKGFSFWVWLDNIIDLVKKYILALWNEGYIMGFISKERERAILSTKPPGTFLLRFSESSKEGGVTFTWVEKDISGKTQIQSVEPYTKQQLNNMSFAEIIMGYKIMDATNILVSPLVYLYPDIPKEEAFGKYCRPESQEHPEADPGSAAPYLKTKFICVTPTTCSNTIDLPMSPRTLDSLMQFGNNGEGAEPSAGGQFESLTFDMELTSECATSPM
Sequence of Bile acid receptor (Homo sapiens) (Q96RI1 whole entry, looked up, the tested form may be a part): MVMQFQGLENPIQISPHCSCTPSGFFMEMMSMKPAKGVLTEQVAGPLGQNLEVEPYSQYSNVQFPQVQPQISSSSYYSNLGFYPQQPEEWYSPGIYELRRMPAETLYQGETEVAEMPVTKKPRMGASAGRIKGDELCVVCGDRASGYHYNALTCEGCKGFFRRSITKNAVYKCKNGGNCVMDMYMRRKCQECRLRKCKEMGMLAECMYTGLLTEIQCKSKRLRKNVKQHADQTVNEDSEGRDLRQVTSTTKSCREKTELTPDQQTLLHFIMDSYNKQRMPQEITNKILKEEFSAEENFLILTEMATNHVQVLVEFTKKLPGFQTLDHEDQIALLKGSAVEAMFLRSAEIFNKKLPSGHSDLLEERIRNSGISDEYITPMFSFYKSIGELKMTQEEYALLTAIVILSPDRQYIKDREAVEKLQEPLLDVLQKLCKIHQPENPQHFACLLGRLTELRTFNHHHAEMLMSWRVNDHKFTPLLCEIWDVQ

In the case of `O=C(Cc1ccccc1)OCCc1ccccc1`, the result in [1], in test [2], in test [3], in [4], in test [5] and in [6] was inactive. In addition, the result in test [7], in test [9], in [10], in test [11] and in [12] was inactive. Further, the AC50 in [8] was 115 µM (active).

Consider `O=C/C(Cl)=C(/Cl)C(=O)O`, for which the result in [1], in [3], in test [5], in [6], in test [7] and in test [10] was inactive. For the same compound, the outcome in test [14] and in test [15] was inactive. Also, the AC50 in test [2] is 83.9 µM (active); in test [4], 159 µM (active); in [8], 43.7 µM (active); in test [13] it was 74.3 µM (active); in test [9], 156 µM (active).

`O=S1OC[C@@H]2[C@H](CO1)[C@]1(Cl)C(Cl)=C(Cl)[C@@]2(Cl)C1(Cl)Cl` (stereo not given in full): the compound was called inactive in test [1], in test [3], in test [4], in test [5], in test [6] and in test [16]. Besides, the compound was called inactive in [7], in test [8], in test [17], in [12] and in [15]. Moreover, the values for the AC50 in test [13], in [9] and in [10] were 6.07 µM (active), 3.77 µM (active) and 100 µM (active), respectively.

In the case of `C=CC(=O)NC(C)(C)CC(C)=O`, the compound was called inactive in test [1], in [2], in test [3], in test [4], in test [5] and in [6]. In addition, the compound was classed as inactive in test [7], in test [8], in test [13], in test [17], in [10] and in test [11].

With `O=C1C=CC(=O)c2ccccc21`, the result in [1], in test [3], in test [4], in test [5], in test [6] and in test [16] was inactive. For the same compound, the outcome in test [7], in [8], in test [13], in test [17], in test [10] and in test [14] was inactive. Further, the compound was classed as inactive in test [12] and in test [15].
